# Source: PubChem BioAssay (NCI)
# Compounds without any hit were thinned out: in the full panel of roughly 79,000, 15% have a hit. Values without a mark were called inactive. Calls of active or inactive are those of the source. Cut-off read from the data, not from the text of the source: active = growth inhibition above about 70%; inactive = the rest.
# Tests used:
# [1] = NCI Yeast Anticancer Drug Screen. Data for the rad52 strain (AID 147);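 note: 0% = growth of vehicle-treated control cultures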; conditions: S. cerevisiae rad52 mutant growth inhibition, active compounds read high
# Outline: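 Growth of repair-deficient yeast cells was compared between compound-treated and vehicle-treated cultures to give percent inhibition.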
# [2] = NCI Yeast Anticancer Drug Screen. Data for the wt1 strain (AID 149);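 note: 0% = growth of vehicle-treated wt1 cultures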; conditions: S. cerevisiae wt1 strain (SPY 50644) growth inhibition, active compounds read high
# Outline: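 Measured: growth of wt1 yeast under compound versus vehicle treatment, reported as inhibition.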
# [3] = NCI Yeast Anticancer Drug Screen. Data for the rad50EPP+ strain (AID 151);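 note: 0% = growth of vehicle-treated control cultures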; conditions: S. cerevisiae rad50 mutant strain, active compounds read high
# Outline: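 Measured: growth inhibition of rad50EPP+ yeast. Reference: vehicle-treated controls. Screen uses strains with defined genetic alterations in DNA damage repair or cell cycle control.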
# [4] = NCI Yeast Anticancer Drug Screen. Data for the rad50 strain (AID 155);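 note: 0% = growth of vehicle-only cultures of the same strain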; conditions: S. cerevisiae rad50 strain growth inhibition, active compounds read high
# Outline: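 Growth of the mutant yeast was measured after compound exposure and referenced to vehicle-treated cultures.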
# [5] = NCI Yeast Anticancer Drug Screen. Data for the mec2-1 strain (AID 157); conditions: S. cerevisiae mec2-1 strain, active compounds read high
# Outline: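 Compounds were applied to mec2-1 yeast cells. Their growth was then compared with that of vehicle-treated cultures to give growth inhibition.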
# [6] = NCI Yeast Anticancer Drug Screen. Data for the rad14 strain (AID 159);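 note: 0% = growth of vehicle-treated control cultures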; conditions: S. cerevisiae rad14 strain growth inhibition, active compounds read high
# Outline: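 Here, inhibition of yeast growth was measured after compound exposure, using a strain with a genetic defect in DNA damage repair and vehicle-treated cultures as the reference.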
# [7] = NCI Yeast Anticancer Drug Screen. Data for the sgs1 mgt1 strain (AID 161);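 note: 0% = growth of cultures given vehicle only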; conditions: S. cerevisiae sgs1 mgt1 strain, active compounds read high
# Outline: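 Percent growth inhibition was derived by comparing compound-exposed mutant yeast with vehicle-exposed cultures. The strain carries alterations in DNA damage repair.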
# [8] = NCI Yeast Anticancer Drug Screen. Data for the CLN2oe strain (AID 163);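 note: 0% = growth of vehicle-only control cultures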; conditions: S. cerevisiae CLN2oe strain, active compounds read high
# Outline: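 Cells of an engineered yeast line with disturbed cell-cycle regulation are treated with compound. Inhibition of growth is then calculated relative to the vehicle-treated reference.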
# [9] = NCI Yeast Anticancer Drug Screen. Data for the cln2 rad14 strain (AID 165);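 note: 0% = growth equal to vehicle treated cultures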; conditions: S. cerevisiae cln2 rad14 strain, active compounds read high
# Outline: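 Strain: cln2 rad14 yeast, altered in cell cycle control and DNA damage repair. Read-out: growth inhibition vs vehicle.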
# [10] = NCI Yeast Anticancer Drug Screen. Data for the bub3 strain (AID 167); conditions: S. cerevisiae bub3 mutant strain, active compounds read high
# Outline: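 Whole-cell yeast assay. The mutant strain was incubated with compounds, and growth inhibition was determined by comparison with vehicle-treated cells.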
# [11] = NCI Yeast Anticancer Drug Screen. Data for the wt2 strain (AID 169);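 note: 0% = growth of vehicle-treated yeast cultures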; conditions: S. cerevisiae wt2 strain growth inhibition, active compounds read high
# Outline: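 Growth of compound-treated yeast is measured and expressed as inhibition relative to vehicle-only controls.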
# [12] = NCI Yeast Anticancer Drug Screen. Data for the mlh1 strain (AID 171);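 note: 0% = growth of vehicle-treated control cultures of the same strain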; conditions: S. cerevisiae mlh1 strain growth inhibition, active compounds read high
# Outline: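 Test agents were incubated with yeast bearing a defined DNA damage repair or cell cycle control alteration; values are growth inhibition normalised to vehicle-treated cultures.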
# [13] = NCI Yeast Anticancer Drug Screen. Data for the sgs1 strain (AID 173);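 note: 0% = growth of vehicle-only control cultures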; conditions: S. cerevisiae sgs1 mutant, active compounds read high
# Outline: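 Strain with an altered DNA repair or cell cycle pathway exposed to compound. Growth then measured. Value = inhibition versus vehicle control.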
# [14] = NCI Yeast Anticancer Drug Screen. Data for the mlh1 rad18 strain (AID 175); conditions: S. cerevisiae mlh1 rad18 strain growth inhibition, active compounds read high
# Outline: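 A repair-deficient yeast strain is exposed to test compound, and growth is scored relative to vehicle-treated controls.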
# [15] = NCI Yeast Anticancer Drug Screen. Data for the rad18 strain (AID 177); conditions: S. cerevisiae rad18 mutant growth inhibition, active compounds read high
# Outline: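 DNA-repair-defective yeast; compound treatment; growth inhibition scored against vehicle.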
# [16] = at 5.0 µM (retest, dose inferred, filed as 0.5)
# [17] = at 50.0 µM (retest, dose inferred, filed as 5.0)
smiles,measurement,setting,value
CC(Br)C(=O)c1ccc2cc(Br)c3ccccc3c2c1 (stereo unspecified),growth inhibition,[1]; at 1.2 µM,-2%
same,growth inhibition,[1]; at 3.7 µM,-2%
same,growth inhibition,[1]; at 11.0 µM,-2%
same,growth inhibition,[1]; at 33.0 µM,4%
same,growth inhibition,[1]; at 100.0 µM,2%
same,growth inhibition,[2]; at 1.2 µM,0%
same,growth inhibition,[2]; at 3.7 µM,0%
same,growth inhibition,[2]; at 11.0 µM,1%
same,growth inhibition,[2]; at 33.0 µM,-5%
same,growth inhibition,[2]; at 100.0 µM,-3%
same,growth inhibition,[3]; at 1.2 µM,2%
same,growth inhibition,[3]; at 3.7 µM,14%
same,growth inhibition,[3]; at 11.0 µM,24%
same,growth inhibition,[3]; at 33.0 µM,35%
same,growth inhibition,[3]; at 100.0 µM,39%
same,growth inhibition,[4]; at 1.2 µM,1%
same,growth inhibition,[4]; at 3.7 µM,-2%
same,growth inhibition,[4]; [16],-3%
same,growth inhibition,[4]; at 11.0 µM,10%
same,growth inhibition,[4]; at 33.0 µM,0%
same,growth inhibition,[4]; [17],41%
same,growth inhibition,[4]; at 50.0 µM,63.7%
same,growth inhibition,[4]; at 100.0 µM,0%
same,growth inhibition,[5]; at 1.2 µM,2%
same,growth inhibition,[5]; at 3.7 µM,4%
same,growth inhibition,[5]; [16],-5%
same,growth inhibition,[5]; at 11.0 µM,6%
same,growth inhibition,[5]; at 33.0 µM,6%
same,growth inhibition,[5]; [17],12%
same,growth inhibition,[5]; at 50.0 µM,27.4%
same,growth inhibition,[5]; at 100.0 µM,16%
same,growth inhibition,[6]; at 1.2 µM,0%
same,growth inhibition,[6]; at 3.7 µM,-1%
same,growth inhibition,[6]; at 11.0 µM,0%
same,growth inhibition,[6]; at 33.0 µM,-5%
same,growth inhibition,[6]; at 100.0 µM,17%
same,growth inhibition,[7]; [16],2%
same,growth inhibition,[7]; [17],76% (active)
same,growth inhibition,[7]; at 50.0 µM,74.5% (active)
same,growth inhibition,[8]; at 1.2 µM,-4%
same,growth inhibition,[8]; at 3.7 µM,-2%
same,growth inhibition,[8]; at 11.0 µM,-7%
same,growth inhibition,[8]; at 33.0 µM,-4%
same,growth inhibition,[8]; at 100.0 µM,-1%
same,growth inhibition,[9]; [16],-24%
same,growth inhibition,[9]; [17],-32%
same,growth inhibition,[9]; at 50.0 µM,26.5%
same,growth inhibition,[10]; at 1.2 µM,-7%
same,growth inhibition,[10]; at 3.7 µM,-1%
same,growth inhibition,[10]; [16],-10%
same,growth inhibition,[10]; at 11.0 µM,3%
same,growth inhibition,[10]; at 33.0 µM,2%
same,growth inhibition,[10]; [17],23%
same,growth inhibition,[10]; at 50.0 µM,58%
same,growth inhibition,[10]; at 100.0 µM,-3%
same,growth inhibition,[11]; at 1.2 µM,-3%
same,growth inhibition,[11]; at 3.7 µM,-1%
same,growth inhibition,[11]; at 11.0 µM,-1%
same,growth inhibition,[11]; at 33.0 µM,3%
same,growth inhibition,[11]; at 100.0 µM,4%
same,growth inhibition,[12]; at 1.2 µM,4%
same,growth inhibition,[12]; at 3.7 µM,4%
same,growth inhibition,[12]; at 11.0 µM,6%
same,growth inhibition,[12]; at 33.0 µM,-11%
same,growth inhibition,[12]; at 100.0 µM,17%
same,growth inhibition,[13]; at 1.2 µM,3%
same,growth inhibition,[13]; at 3.7 µM,8%
same,growth inhibition,[13]; at 11.0 µM,14%
same,growth inhibition,[13]; at 33.0 µM,17%
same,growth inhibition,[13]; at 100.0 µM,17%
same,growth inhibition,[14]; [16],9%
same,growth inhibition,[14]; [17],38%
same,growth inhibition,[14]; at 50.0 µM,68.3%
same,growth inhibition,[15]; at 1.2 µM,5%
same,growth inhibition,[15]; at 3.7 µM,5%
same,growth inhibition,[15]; at 11.0 µM,17%
same,growth inhibition,[15]; at 33.0 µM,18%
same,growth inhibition,[15]; at 100.0 µM,22%
COc1ccc(N=C2C(=O)Nc3ccc(Br)cc32)cc1,growth inhibition,[1]; at 1.2 µM,14%
same,growth inhibition,[1]; at 3.7 µM,15%
same,growth inhibition,[1]; at 11.0 µM,18%
same,growth inhibition,[1]; at 33.0 µM,23%
same,growth inhibition,[1]; at 100.0 µM,17%
same,growth inhibition,[2]; at 1.2 µM,8%
same,growth inhibition,[2]; at 3.7 µM,15%
same,growth inhibition,[2]; at 11.0 µM,9%
same,growth inhibition,[2]; at 33.0 µM,14%
same,growth inhibition,[2]; at 100.0 µM,15%
same,growth inhibition,[3]; at 1.2 µM,-9%
same,growth inhibition,[3]; at 3.7 µM,1%
same,growth inhibition,[3]; at 11.0 µM,-11%
same,growth inhibition,[3]; at 33.0 µM,6%
same,growth inhibition,[3]; at 100.0 µM,-20%
same,growth inhibition,[4]; at 1.2 µM,-14%
same,growth inhibition,[4]; at 3.7 µM,-14%
same,growth inhibition,[4]; [16],50%
same,growth inhibition,[4]; at 11.0 µM,-23%
same,growth inhibition,[4]; at 33.0 µM,-11%
same,growth inhibition,[4]; [17],61%
same,growth inhibition,[4]; at 50.0 µM,13.8%
same,growth inhibition,[4]; at 100.0 µM,-5%
same,growth inhibition,[5]; at 1.2 µM,-19%
same,growth inhibition,[5]; at 3.7 µM,-13%
same,growth inhibition,[5]; [16],48%
same,growth inhibition,[5]; at 11.0 µM,-19%
same,growth inhibition,[5]; at 33.0 µM,-26%
same,growth inhibition,[5]; [17],61%
same,growth inhibition,[5]; at 50.0 µM,10.7%
same,growth inhibition,[5]; at 100.0 µM,-20%
same,growth inhibition,[6]; at 1.2 µM,-22%
same,growth inhibition,[6]; at 3.7 µM,-25%
same,growth inhibition,[6]; at 11.0 µM,-26%
same,growth inhibition,[6]; at 33.0 µM,-28%
same,growth inhibition,[6]; at 100.0 µM,-30%
same,growth inhibition,[7]; [16],-15%
same,growth inhibition,[7]; [17],23%
same,growth inhibition,[7]; at 50.0 µM,28.9%
same,growth inhibition,[8]; at 1.2 µM,-7%
same,growth inhibition,[8]; at 3.7 µM,23%
same,growth inhibition,[8]; at 11.0 µM,19%
same,growth inhibition,[8]; at 33.0 µM,23%
same,growth inhibition,[8]; at 100.0 µM,1%
same,growth inhibition,[9]; [16],54%
same,growth inhibition,[9]; [17],37%
same,growth inhibition,[9]; at 50.0 µM,-7.9%
same,growth inhibition,[10]; at 1.2 µM,-7%
same,growth inhibition,[10]; at 3.7 µM,-7%
same,growth inhibition,[10]; [16],32%
same,growth inhibition,[10]; at 11.0 µM,-2%
same,growth inhibition,[10]; at 33.0 µM,2%
same,growth inhibition,[10]; [17],85% (active)
same,growth inhibition,[10]; at 50.0 µM,82.4% (active)
same,growth inhibition,[10]; at 100.0 µM,50%
same,growth inhibition,[11]; at 1.2 µM,19%
same,growth inhibition,[11]; at 3.7 µM,1%
same,growth inhibition,[11]; at 11.0 µM,9%
same,growth inhibition,[11]; at 33.0 µM,20%
same,growth inhibition,[11]; at 100.0 µM,11%
same,growth inhibition,[12]; at 1.2 µM,6%
same,growth inhibition,[12]; at 3.7 µM,-3%
same,growth inhibition,[12]; at 11.0 µM,-19%
same,growth inhibition,[12]; at 33.0 µM,-24%
same,growth inhibition,[12]; at 100.0 µM,-18%
same,growth inhibition,[13]; at 1.2 µM,1%
same,growth inhibition,[13]; at 3.7 µM,-10%
same,growth inhibition,[13]; at 11.0 µM,-5%
same,growth inhibition,[13]; at 33.0 µM,-16%
same,growth inhibition,[13]; at 100.0 µM,-11%
same,growth inhibition,[14]; [16],47%
same,growth inhibition,[14]; [17],55%
same,growth inhibition,[14]; at 50.0 µM,27%
same,growth inhibition,[15]; at 1.2 µM,-25%
same,growth inhibition,[15]; at 3.7 µM,-36%
same,growth inhibition,[15]; at 11.0 µM,-39%
same,growth inhibition,[15]; at 33.0 µM,-30%
same,growth inhibition,[15]; at 100.0 µM,-28%
